The text below walks through data of ChEMBL document CHEMBL3988442, “University of Dundee, Small-Polar-MMV Screening Library” (2021).

Assay [1] deals with T1, Aspartate--tRNA(Asp/Asn) ligase (Mycobacterium tuberculosis (strain ATCC 25618 / H37Rv)) (UniProt P9WFW3).
T1 sequence (whole entry): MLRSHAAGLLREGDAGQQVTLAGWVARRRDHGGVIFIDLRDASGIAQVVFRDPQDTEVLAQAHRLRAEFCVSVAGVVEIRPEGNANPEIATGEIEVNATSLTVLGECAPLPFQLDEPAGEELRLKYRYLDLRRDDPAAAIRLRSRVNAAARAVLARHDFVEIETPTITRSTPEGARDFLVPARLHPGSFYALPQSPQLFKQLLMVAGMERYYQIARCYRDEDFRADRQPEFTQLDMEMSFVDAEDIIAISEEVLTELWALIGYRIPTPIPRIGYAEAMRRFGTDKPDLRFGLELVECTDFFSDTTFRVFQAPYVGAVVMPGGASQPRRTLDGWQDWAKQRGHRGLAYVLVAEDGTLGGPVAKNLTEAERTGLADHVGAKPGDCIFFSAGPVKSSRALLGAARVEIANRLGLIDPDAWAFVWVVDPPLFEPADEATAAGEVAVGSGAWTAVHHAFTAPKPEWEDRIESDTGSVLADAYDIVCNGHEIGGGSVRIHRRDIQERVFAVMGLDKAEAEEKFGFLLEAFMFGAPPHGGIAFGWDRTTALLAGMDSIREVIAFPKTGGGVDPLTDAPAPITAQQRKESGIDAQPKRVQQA
The assay is described as follows: Assay for Asp RNA synthetase-1 from Mycobacterium tuberculosis. Format: functional. Further details: scale not given: direction of the effect not stated beside the values. To be noted: 30 µM.

Assay [2] deals with Shiga toxin 2 (Escherichia coli O157:H7) (UniProt P09385+P09386). The assay is described as follows: E. coli 0.157:H7 Shiga Toxin SOP - stx2 screening assay. Type of assay: functional. On the set-up: scale not given: direction of the effect not stated beside the values. To be noted: 30 µM.

Consider `O=C(NCC1CC1)C1CN(C(=O)c2cccnc2)CC12CCOCC2` (configuration not stated), for which the Percent Effect is -2.58% in assay [1] and -10.2% in assay [2].
As for `Cc1cc(C[C@@H]2COC[C@H]2NCc2ccccc2C(F)(F)F)on1`, the Percent Effect in assay [1] is 2.34%; in assay [2] it was -7.33%.
On the same counts, the results for `Cc1ccc(C(=O)N2CCC3(CC2)CC(N2CCOCC2)C3)cc1` are -1.52% and 3.95%.
Taken in the same sequence, the figures for `CCn1cc(NC(=O)NCC(O)c2ccccc2)cn1` (configuration not stated) were -0.4% and -5.7%.
Taken in the same sequence, the figures for `Cc1nccnc1N1CC[C@@H](NC(=O)c2cnccn2)[C@H](O)C1` were 3.96% and -24.4%.
On to `CCCS(=O)(=O)N1CCN(c2cc(-n3cnc(C)c3C)nc(C)n2)CC1`, for which the Percent Effect was -3.39% in assay [1] and -17.5% in assay [2].
On the same counts, the results for `c1ccc(OCC2CC3(CCN(Cc4ccncc4)CC3)CO2)nc1` (configuration not stated) are 1.19% and -30.5%.
Consider `CCCOc1ccc(NC(=O)NCCC(=O)N(C)C)cc1Cl`, for which the Percent Effect in assay [1] was 1.09%; in assay [2] it was -67.2%.
Turning to `O=C(Cc1ccc2c(c1)CCO2)N1CCN(c2cnccn2)CC1`, the Percent Effect in assay [1] was -4.06%; in assay [2], -23.3%.
Regarding `CCc1nc(C2CCCN(C(=O)CN(C)S(C)(=O)=O)C2)no1` (configuration not stated), the Percent Effect in assay [1] was -3.98%; in assay [2], -6.61%.
Taken in the same sequence, the figures for `CCS(=O)(=O)N1CCc2ccc(NC(=O)Nc3cccc(SC)c3)cc21` were -4.68% and -22%.
Taken in the same sequence, the figures for `COCc1nc(C(=O)N2CCCC2c2c(C)nn(C)c2C)cs1` (configuration not stated) were -5.87% and -13.6%.
Taken in the same sequence, the figures for `CNC(=O)COc1ccccc1CNC1CCc2ncnn2C1` (configuration not stated) were -0.833% and -29.9%.
Turning to `CCN(Cc1nc2c(cnn2C)c(=O)[nH]1)c1cccc(F)c1`, the Percent Effect in assay [1] was 1.24%; in assay [2], -7.65%.
For `COc1ccc(OC)c(C2CCN(Cc3nc(C)n4ccccc34)C2)c1` (configuration not stated), the results for the Percent Effect in assay [1] and in assay [2] were -1.14% and 10.1%, respectively.
On the same counts, the results for `Cc1ccc(C(=O)N2CCC3(CC2)COC(COc2ccccn2)C3)o1` (configuration not stated) are 4.9% and 5.7%.
Taken in the same sequence, the figures for `O=C(N1CCC(Nc2cccnn2)CC1)C1(c2ccc(F)cc2)CC1` were 4.44% and -20.3%.
Taken in the same sequence, the figures for `CCOc1cc(F)ccc1NS(=O)(=O)c1cc(C)c(C(=O)O)s1` were 1.85% and -9.96%.
As to `CCOCC1CN(S(C)(=O)=O)Cc2ncn(CC3CC3)c21` (configuration not stated), the Percent Effect in assay [1] is -0.663%; in assay [2] it was -6.21%.
Regarding `Cc1noc(C)c1CN1CCc2nn(C(C)C)c(=O)cc2C1`, the Percent Effect in assay [1] was 7.84%; in assay [2] it was -14%.
For the compound `Cc1nn(C)c(N(C)C)c1CNCc1cccnc1-n1cncn1`, the Percent Effect in assay [1] is -4.35%; in assay [2], -5.81%.
For `COCCc1noc(CN2CCCCC2Cn2cc(C)cn2)n1` (configuration not stated), the Percent Effect was -2.46% in assay [1] and 9.7% in assay [2].
In the case of `CN(C)C(=O)CN1C(=O)CCC12CCN(Cc1ccc(F)cc1)CC2`, the Percent Effect is 1.43% in assay [1] and -5.2% in assay [2].
In the case of `CNC(=O)C1Cn2ccnc2C2(CCN(CCF)CC2)O1` (configuration not stated), the Percent Effect in assay [1] was 2.17%; in assay [2], -8.7%.
On the same counts, the results for `COc1cn(-c2ccccc2)nc1C(=O)NCCCN1CCCC(C)C1` (configuration not stated) are -1.18% and 7%.
Consider `Cc1ccc(CNC(C)c2ccc3[nH]c(=O)[nH]c3c2)s1` (configuration not stated), for which the Percent Effect was 1.6% in assay [1] and -1.3% in assay [2].
Taken in the same sequence, the figures for `CCc1cnc(CN(C)C2CCN(CCc3cccs3)C2)o1` (configuration not stated) were 2.92% and 23.3%.
On the same counts, the results for `COCCCN1CC2(CCCCN2C(=O)c2ccsc2)CC1=O` (configuration not stated) are -3.53% and -5.69%.
On the same counts, the results for `c1coc(CN2CCCC3(COCCN(Cc4c[nH]nn4)C3)C2)c1` (configuration not stated) are 2.45% and 4.89%.
Regarding `COc1cccc(CC2CN(C3CCN(C(C)=O)CC3)CCO2)c1` (configuration not stated), the Percent Effect was -4.28% in assay [1] and -26% in assay [2].
Taken in the same sequence, the figures for `O=C(CCCc1nnc(-c2ccccc2)o1)N1CCN(CCO)CC1` were 2.54% and -26.3%.
On the same counts, the results for `O=C(NCC(O)c1ccc(F)c(F)c1)c1cccnc1O` (configuration not stated) are 2.78% and -4.45%.
Turning to `Cn1ncc2c1CCCC2NCc1ccc(Cl)s1` (configuration not stated), the Percent Effect in assay [1] is -3.2%; in assay [2] it was 28.8%.
As to `CS(=O)(=O)NCC1CCCN(C(=O)Nc2ccccc2Cl)C1` (configuration not stated), the Percent Effect in assay [1] is -5.99%; in assay [2] it was 10.6%.
As for `NCC(=O)N1CCCC(c2cncc(Nc3ncccn3)n2)C1` (configuration not stated), the Percent Effect is 1.44% in assay [1] and 1.91% in assay [2].
On the same counts, the results for `CC(C)CCC(C)NC(=O)c1ccc(OCC(N)=O)cc1` (configuration not stated) are 2.49% and -8.96%.
With `CC(OCC(F)(F)F)C(=O)N1CCN(S(C)(=O)=O)CC1` (configuration not stated), the figures for the Percent Effect in assay [1] and in assay [2] were -0.604% and -10.8%, respectively.
On the same counts, the results for `Cc1nc(C)n(CC2CCCN2CC(=O)Nc2cc(C(C)C)no2)n1` (configuration not stated) are 3.17% and 27.8%.
Taken in the same sequence, the figures for `COc1ccc(C)cc1CN(C)Cc1nc2c(cnn2C)c(=O)[nH]1` were 1.01% and 46.7%.
On the same counts, the results for `CC(C)N(C)C(=O)C1=NOC2(CCN(C(=O)c3ccncc3)C2)C1` (configuration not stated) are -1.05% and -7.21%.
For the compound `O=C(NCCn1ccnc1)N1CCN(c2nccs2)CC1`, the figures for the Percent Effect in assay [1] and in assay [2] were 2.45% and -47.2%, respectively.
With `Cc1cc(CN2CCN(C(=O)c3sccc3C3CC3)CC2)on1`, the values for the Percent Effect in assay [1] and in assay [2] were 0.922% and 27%, respectively.
Consider `COC(=O)c1ccc2ccn(CC3CCCO3)c(=O)c2c1` (configuration not stated), for which the Percent Effect in assay [1] is 7.1%; in assay [2], 6.53%.
Taken in the same sequence, the figures for `COCCN1CCN(Cc2cccc(C(=O)N(C)C)c2)CC1C` (configuration not stated) were 1.34% and -34.7%.
On the same counts, the results for `COc1cc(CNC(=O)CNc2cc(Cl)ccc2OC)ccn1` are 3.88% and 20.6%.
Turning to `Cc1cc2c(=O)n3c(nc2s1)CCN(C(=O)c1ccncc1)CC3`, the Percent Effect in assay [1] was 0.789%; in assay [2], 3.16%.
On to `CCN1CC2(CC1=O)CN(C(C)=O)CCN(C(=O)c1ccco1)C2` (configuration not stated), for which the Percent Effect in assay [1] is -3.81%; in assay [2], -35.2%.
On the same counts, the results for `CN(CCc1cccs1)C1CCCN(Cc2noc(C3CC3)n2)C1` (configuration not stated) are -1.53% and 16.2%.
Consider `CC(C)n1ccnc1C1CCN(C(=O)C2COc3ccccc3O2)CC1` (configuration not stated), for which the results for the Percent Effect in assay [1] and in assay [2] were -1.53% and 13.2%, respectively.
On the same counts, the results for `COCC(=O)N1CC[C@@H]2O[C@@H](COCc3csc(C)n3)CC[C@@H]21` are 7.78% and -9.07%.
In the case of `CCc1nc(C2CCCN2C(=O)C2=COCC2)no1` (configuration not stated), the Percent Effect in assay [1] is -0.485%; in assay [2], -3.44%.
